Test results: the supplement of paper PMC11732987, “Enantioselective OTUD7B fragment discovery through chemoproteomics screening and high-throughput optimisation” (Communications Chemistry, 2025)

Tests used:
Experiment in all cases: log2 ratio of Biotin-Ahx-Ub-VS probe labelling (fragment/DMSO); higher = less target engagement (more negative = stronger competition), active = hit call of the paper (q ≤ 0.05, log2 ratio ≤ -1)
Conditions in all cases: compound concentration: 200 uM; treatment time: 3 h
USP19 = molecular target: T1, USP19 (UniProt O94966)
T1 sequence (whole entry): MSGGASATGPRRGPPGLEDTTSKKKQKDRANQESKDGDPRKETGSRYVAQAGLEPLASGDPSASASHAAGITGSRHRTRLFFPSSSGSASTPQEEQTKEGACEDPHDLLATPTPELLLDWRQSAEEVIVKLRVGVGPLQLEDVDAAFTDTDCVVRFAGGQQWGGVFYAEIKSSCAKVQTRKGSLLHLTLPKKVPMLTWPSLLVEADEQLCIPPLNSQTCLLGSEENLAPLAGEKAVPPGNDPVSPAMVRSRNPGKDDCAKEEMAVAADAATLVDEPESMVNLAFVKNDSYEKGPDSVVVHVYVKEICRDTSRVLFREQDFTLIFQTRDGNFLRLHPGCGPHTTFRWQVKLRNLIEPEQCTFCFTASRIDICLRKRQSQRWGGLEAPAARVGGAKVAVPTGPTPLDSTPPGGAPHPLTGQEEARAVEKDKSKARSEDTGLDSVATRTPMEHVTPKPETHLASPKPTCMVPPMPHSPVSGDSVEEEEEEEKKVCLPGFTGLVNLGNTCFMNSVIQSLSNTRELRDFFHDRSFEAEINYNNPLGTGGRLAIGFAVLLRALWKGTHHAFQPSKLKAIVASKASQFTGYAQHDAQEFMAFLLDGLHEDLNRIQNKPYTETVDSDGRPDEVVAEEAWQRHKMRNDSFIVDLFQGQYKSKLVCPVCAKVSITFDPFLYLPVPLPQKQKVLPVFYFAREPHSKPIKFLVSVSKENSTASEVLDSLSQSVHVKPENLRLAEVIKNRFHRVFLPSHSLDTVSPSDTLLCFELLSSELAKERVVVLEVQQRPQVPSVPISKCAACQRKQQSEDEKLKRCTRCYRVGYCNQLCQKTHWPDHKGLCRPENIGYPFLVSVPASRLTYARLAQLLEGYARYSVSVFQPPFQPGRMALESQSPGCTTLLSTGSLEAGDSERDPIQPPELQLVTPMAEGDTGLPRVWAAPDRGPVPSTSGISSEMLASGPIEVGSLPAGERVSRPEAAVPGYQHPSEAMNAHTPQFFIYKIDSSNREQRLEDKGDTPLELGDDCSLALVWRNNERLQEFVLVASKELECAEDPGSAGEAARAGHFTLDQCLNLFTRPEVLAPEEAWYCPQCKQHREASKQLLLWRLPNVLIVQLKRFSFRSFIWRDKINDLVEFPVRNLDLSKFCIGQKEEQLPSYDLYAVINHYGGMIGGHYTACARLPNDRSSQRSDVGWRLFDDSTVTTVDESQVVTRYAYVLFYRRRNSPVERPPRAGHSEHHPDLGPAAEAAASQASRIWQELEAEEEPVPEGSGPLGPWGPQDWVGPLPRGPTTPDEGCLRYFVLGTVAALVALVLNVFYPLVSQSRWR
In short: (§1)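 Triplicate samples of HEK293T lysate, 495 µg each, received fragment at 200 µM or vehicle for 3 h, followed by Biotin-Ahx-Ub-VS (0.5 µM final) for 1 h. After NeutrAvidin enrichment of labelled DUBs and LysC/trypsin digestion, peptides were run by diaPASEF LC-MS/MS. The values are average log2 fragment/vehicle ratios from global-median-normalised Spectronaut label-free quantities, tested by unpaired t-test on proteins having ≥2 unique peptides.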

USP24 = USP24 (UniProt Q9UPU5)
USP24, sequence (Q9UPU5 whole entry): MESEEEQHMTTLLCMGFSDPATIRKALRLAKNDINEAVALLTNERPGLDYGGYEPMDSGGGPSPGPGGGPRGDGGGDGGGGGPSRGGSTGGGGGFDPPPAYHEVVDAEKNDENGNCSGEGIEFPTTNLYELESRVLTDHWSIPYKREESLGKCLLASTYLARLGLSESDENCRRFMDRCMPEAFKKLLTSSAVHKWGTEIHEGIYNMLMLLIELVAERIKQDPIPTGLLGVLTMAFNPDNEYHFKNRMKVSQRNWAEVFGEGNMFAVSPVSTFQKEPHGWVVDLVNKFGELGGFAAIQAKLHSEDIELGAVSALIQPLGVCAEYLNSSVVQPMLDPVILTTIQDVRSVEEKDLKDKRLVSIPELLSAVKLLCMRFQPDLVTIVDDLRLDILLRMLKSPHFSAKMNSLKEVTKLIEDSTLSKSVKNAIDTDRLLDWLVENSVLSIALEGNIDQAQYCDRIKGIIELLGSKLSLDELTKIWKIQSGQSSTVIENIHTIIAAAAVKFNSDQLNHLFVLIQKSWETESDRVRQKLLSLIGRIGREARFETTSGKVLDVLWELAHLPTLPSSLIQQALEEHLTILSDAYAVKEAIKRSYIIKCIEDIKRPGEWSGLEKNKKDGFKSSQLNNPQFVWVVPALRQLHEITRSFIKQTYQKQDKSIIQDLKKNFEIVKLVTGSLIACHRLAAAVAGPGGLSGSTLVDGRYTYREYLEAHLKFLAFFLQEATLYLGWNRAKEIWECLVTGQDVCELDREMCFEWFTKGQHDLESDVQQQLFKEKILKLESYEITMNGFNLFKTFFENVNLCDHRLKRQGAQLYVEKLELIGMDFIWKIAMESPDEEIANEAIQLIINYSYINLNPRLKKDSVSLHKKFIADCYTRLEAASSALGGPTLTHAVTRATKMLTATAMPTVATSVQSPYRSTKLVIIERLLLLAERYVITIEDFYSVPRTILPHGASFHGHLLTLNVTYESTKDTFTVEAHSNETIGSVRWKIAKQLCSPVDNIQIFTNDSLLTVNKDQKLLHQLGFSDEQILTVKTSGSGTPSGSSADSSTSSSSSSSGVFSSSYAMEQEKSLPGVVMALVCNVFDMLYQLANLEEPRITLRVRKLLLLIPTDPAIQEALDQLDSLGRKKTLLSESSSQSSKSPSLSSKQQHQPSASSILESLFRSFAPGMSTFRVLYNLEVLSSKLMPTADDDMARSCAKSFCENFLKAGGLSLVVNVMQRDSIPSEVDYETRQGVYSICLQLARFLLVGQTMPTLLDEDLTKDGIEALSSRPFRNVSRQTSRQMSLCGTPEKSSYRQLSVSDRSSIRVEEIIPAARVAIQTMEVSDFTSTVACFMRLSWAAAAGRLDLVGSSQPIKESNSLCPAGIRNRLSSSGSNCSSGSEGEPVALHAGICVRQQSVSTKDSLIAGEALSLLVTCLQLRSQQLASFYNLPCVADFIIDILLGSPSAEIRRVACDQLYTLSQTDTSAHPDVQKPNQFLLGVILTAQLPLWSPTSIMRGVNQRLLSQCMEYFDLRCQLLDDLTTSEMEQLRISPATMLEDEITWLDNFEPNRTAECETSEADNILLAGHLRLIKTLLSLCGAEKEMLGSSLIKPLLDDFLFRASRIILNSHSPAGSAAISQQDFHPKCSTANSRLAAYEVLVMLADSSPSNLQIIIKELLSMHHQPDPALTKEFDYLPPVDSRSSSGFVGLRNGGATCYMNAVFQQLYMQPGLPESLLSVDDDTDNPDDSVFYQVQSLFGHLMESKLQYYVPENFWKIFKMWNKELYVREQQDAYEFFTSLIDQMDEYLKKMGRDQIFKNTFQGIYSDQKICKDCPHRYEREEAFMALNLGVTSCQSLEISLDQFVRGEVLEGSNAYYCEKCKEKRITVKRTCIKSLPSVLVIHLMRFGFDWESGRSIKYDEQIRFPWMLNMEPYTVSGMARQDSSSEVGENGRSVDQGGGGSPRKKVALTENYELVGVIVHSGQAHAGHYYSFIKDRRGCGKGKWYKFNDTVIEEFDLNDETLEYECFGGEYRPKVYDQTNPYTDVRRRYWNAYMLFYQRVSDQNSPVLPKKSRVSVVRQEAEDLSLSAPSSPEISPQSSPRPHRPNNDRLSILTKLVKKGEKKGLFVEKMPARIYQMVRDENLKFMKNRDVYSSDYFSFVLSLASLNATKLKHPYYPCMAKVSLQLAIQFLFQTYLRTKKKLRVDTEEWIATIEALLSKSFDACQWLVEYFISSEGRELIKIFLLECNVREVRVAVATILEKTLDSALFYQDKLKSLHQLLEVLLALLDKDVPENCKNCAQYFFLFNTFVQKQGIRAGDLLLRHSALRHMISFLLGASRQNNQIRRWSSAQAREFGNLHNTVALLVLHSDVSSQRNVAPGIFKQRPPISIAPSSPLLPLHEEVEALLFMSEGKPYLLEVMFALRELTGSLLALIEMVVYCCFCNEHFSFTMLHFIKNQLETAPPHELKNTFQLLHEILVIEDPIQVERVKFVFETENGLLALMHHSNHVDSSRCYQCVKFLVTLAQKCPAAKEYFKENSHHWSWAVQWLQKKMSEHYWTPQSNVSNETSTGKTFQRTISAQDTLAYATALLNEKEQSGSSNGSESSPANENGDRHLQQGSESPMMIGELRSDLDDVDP
In short: as §1

USP25 = molecular target: T2, USP25 (UniProt Q9UHP3)
T2 sequence (whole entry): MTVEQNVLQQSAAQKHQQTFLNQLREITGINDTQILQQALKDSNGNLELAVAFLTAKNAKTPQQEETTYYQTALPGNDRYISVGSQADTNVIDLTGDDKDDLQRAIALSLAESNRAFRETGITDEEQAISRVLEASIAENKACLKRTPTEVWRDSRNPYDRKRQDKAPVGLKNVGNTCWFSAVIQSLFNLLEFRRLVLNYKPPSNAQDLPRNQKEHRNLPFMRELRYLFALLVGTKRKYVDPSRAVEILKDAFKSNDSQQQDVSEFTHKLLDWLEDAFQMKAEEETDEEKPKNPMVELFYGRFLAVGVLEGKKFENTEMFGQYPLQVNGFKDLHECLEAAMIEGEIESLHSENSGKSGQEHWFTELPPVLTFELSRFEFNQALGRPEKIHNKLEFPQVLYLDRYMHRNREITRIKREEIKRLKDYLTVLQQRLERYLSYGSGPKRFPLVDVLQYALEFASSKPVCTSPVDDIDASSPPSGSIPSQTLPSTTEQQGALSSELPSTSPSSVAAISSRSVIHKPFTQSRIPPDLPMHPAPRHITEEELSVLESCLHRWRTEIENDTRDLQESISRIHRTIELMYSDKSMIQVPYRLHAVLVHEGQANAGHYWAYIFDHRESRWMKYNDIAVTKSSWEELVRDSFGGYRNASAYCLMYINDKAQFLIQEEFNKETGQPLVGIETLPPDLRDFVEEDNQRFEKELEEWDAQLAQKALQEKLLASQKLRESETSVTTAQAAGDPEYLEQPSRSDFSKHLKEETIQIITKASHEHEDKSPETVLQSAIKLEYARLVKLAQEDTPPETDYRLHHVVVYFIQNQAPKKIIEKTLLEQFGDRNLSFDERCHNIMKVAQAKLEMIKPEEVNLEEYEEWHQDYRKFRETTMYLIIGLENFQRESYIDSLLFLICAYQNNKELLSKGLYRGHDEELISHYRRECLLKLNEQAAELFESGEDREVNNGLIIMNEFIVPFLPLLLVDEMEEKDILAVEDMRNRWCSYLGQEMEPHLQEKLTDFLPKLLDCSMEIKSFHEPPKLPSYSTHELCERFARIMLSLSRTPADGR
In short: as §1

USP28 = molecular target: T3, USP28 (UniProt Q96RU2)
T3 sequence (whole entry): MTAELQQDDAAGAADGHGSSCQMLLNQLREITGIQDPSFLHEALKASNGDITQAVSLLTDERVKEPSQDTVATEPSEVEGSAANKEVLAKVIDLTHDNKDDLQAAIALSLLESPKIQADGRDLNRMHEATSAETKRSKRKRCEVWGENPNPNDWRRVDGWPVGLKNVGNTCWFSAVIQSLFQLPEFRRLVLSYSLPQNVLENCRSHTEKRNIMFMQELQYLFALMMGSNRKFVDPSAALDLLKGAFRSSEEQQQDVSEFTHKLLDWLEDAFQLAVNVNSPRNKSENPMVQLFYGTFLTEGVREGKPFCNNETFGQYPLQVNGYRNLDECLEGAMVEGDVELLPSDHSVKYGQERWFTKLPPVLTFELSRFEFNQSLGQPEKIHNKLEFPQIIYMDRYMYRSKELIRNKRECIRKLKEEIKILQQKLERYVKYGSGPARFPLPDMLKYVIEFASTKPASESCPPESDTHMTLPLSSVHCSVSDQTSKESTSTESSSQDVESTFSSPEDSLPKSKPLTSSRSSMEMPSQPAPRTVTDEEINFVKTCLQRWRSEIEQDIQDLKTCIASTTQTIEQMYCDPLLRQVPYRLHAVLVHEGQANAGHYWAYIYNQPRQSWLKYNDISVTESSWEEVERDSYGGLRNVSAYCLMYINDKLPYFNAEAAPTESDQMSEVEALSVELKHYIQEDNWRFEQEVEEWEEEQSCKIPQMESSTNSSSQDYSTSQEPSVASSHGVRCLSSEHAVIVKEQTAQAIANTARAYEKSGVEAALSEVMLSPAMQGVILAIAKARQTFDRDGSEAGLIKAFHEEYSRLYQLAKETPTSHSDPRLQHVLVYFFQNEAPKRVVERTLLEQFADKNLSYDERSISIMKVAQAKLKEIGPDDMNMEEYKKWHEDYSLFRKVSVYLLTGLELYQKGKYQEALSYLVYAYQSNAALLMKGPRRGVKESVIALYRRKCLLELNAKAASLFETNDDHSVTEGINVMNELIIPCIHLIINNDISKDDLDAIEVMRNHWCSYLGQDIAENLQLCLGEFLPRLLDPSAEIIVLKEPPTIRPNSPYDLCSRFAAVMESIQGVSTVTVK
In short: as §1

Measured: log2 ratio of Biotin-Ahx-Ub-VS probe labelling

O=C(CCl)N(C1=CCCCC1)C1CC1
inactive: USP19 -0.0989 | USP24 -0.573 | USP25 -0.226 | USP28 -0.185
